# Legend:
# Experiment in all cases: PBM binding z-score (relative to random genomic background probes); higher = stronger binding; sequences stand for … in GC…GCGATTGACAGCGTAGAATGAAGG
# [1] = system: FXR:RXRa (NR concentration 270 nM, RXRa partner concentration 90 nM)
# How it was run: (§1)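 Probes were double-stranded and carried 34-nt variable regions with direct-repeat seeds, single-nucleotide variants, half-site ablations and random human genomic background sequences, printed on custom Agilent 4×180K protein-binding microarrays. Arrays were incubated 1 h with ligand-free nuclear receptor dimers in PBS pH 7.4, 2% milk, 0.02% Triton X-100, 1 mM DTT, 0.2 mg/mL BSA and 0.4 mg/ml salmon testes DNA. Antibodies against each partner (one per run) detected binding, and scanned fluorescence was regression-normalized. Binding z-scores use the random background probes as reference.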
# [2] = system: LXRa:RXRa (NR concentration 270 nM, RXRa partner concentration 90 nM)
# How it was run: as §1
# [3] = system: LXRa homodimer (NR concentration 270 nM)
# How it was run: as §1
# [4] = system: LXRb:RXRa (NR concentration 270 nM, RXRa partner concentration 90 nM)
# How it was run: as §1
# [5] = system: LXRb homodimer (NR concentration 270 nM)
# How it was run: as §1
# [6] = system: PPARa:RXRa (NR concentration 270 nM, RXRa partner concentration 90 nM)
# How it was run: as §1
# [7] = system: PPARg:RXRa (NR concentration 180 nM, RXRa partner concentration 90 nM)
# How it was run: as §1
# [8] = system: PPARg:RXRa 270nM:90nM, anti-RXR (NR concentration 270 nM, RXRa partner concentration 90 nM)
# How it was run: as §1
# [9] = system: PPARg:RXRa 30nM:10nM, anti-RXR (NR concentration 30 nM, RXRa partner concentration 10 nM)
# How it was run: as §1
# [10] = system: PPARg:RXRa 90nM:30nM, anti-RXR (NR concentration 90 nM, RXRa partner concentration 30 nM)
# How it was run: as §1
Sequence,PBM binding z-score [1],PBM binding z-score [2],PBM binding z-score [3],PBM binding z-score [4],PBM binding z-score [5],PBM binding z-score [6],PBM binding z-score [7],PBM binding z-score [8],PBM binding z-score [9],PBM binding z-score [10]
TAGCCTAGGTCAGATCGGGTCAGTATACGCTATA,2.96,2.75,0.202,2.43,-0.00739,2.8,1.19,1.5,0.171,1.08
ATCTCTAGGTAAAAGTTCAGTGCATCCCGAGGAT,0.914,1.67,1.72,0.979,0.86,4.39,8.17,7.48,7.56,8.52
ATCTCGAGGTAAGACTCAGTTCAGTGAAGAACGC,0.0769,-0.0595,-0.0445,-0.053,-0.194,0.0746,0.0104,-0.287,-0.212,-0.236
CCTTACGGGTCAAGATTATAGCACGGGTGGTACG,4.99,3.15,0.00162,2.76,0.37,4.61,3.55,3.6,1.65,2.56
ATATGTAGGTTAAGGGTCATTTAGGTTGGTTCGC,5.62,4.94,3.45,4.87,1.82,6.75,11.6,9.62,10.6,11
GCTATTTGGTCAGTAAAAGGTCACACACCGGTCG,3.6,4.54,5.27,4.71,1.54,4.7,3.46,4.72,2.76,4.46
CCTTACGGGTCAGTCCAGGTTATAGCATCGGAGT,3.69,3.88,0.251,1.74,-0.12,2.85,1.11,1.64,0.319,0.821
AGACTGAGGTTACCAAAGATCAGGGAAACGCTTG,1.67,5.98,-0.277,3,-0.462,2.79,1.29,1.54,0.351,1.05
GCTCGGAGGACAAGGTCCGAGCTTTGTCCGTAGA,-0.694,-0.575,-1.02,-1.07,-1.61,-0.595,-1.19,-0.67,-1.34,-1.09
ATCGCTAGGTAAGACTCAGTTCAGTGAAGAACGC,-0.617,-0.685,-0.587,-0.734,-0.581,-0.45,-0.14,-0.615,-0.356,-0.686
TCTTGTAGATCAAGCAGGATAAGAAAGCCTGAGT,-0.0578,-0.0477,-0.267,-0.411,-0.605,0.163,-0.0969,0.937,2.58,1.76
GGAACGTGGGCAAGTTGATAGCAGAGTTTGATGG,-0.957,-0.763,-0.666,-0.678,-0.982,-0.579,0.382,-0.458,-0.337,-0.422
AGTCAAAGTTCATCTAGGTAACGTGAGATATGCT,6.5,5.85,4.89,3.81,1.73,4.76,6.65,6.18,3.58,5.42
TCATATAGGTAAACAGATGAAAGTCCGTAAGTTA,1.23,0.739,0.342,0.86,-0.0548,1.14,1.36,2.08,3.81,3.18
TAGCCTAGTTCATGGGCCAGTATACCACGCGAAC,0.00503,0.504,-0.133,0.304,-0.689,0.867,0.6,0.24,-0.416,0.104
TAGCCTAGGTAAGATCGGGCCAGTATACGCTATA,-0.504,-0.787,-0.612,-0.831,-1.39,-0.58,0.0812,-0.494,-0.743,-0.292
CCTAATTGGTCAGGAGGTCACACACCGGATATGA,3.74,3.59,2.27,3.64,1.07,4.42,3.88,4.51,2.08,4.16
CTTGCTAGGTCATGGTCAGCTAATCTACAGTATG,3.63,2.86,0.466,1.66,-0.00744,3.61,3.05,3.54,1.34,2.35
GCATAAAGGTAATACAAGGTGAAAGTCCGATTGT,0.963,4.21,0.396,1.65,-0.394,2.06,0.943,1.72,0.61,0.948
CCTCACGGGTCACTGACAGGTTATAGCATTTGGA,4.72,3.72,0.511,3.24,-0.196,4.66,3.37,3.34,0.625,1.85
ATCTCTCGGTAAGACTCAGTTCAGTGAAGAACGC,0.549,0.674,0.845,0.602,1.47,0.3,-0.175,0.19,0.114,0.251
CCTACTGGGCCAAACGTCATTGATTCCAATGCTC,-0.411,-0.228,-0.236,-0.0474,-0.218,2.31,4.96,6.47,5.56,6.79
CGCGAAAGGTCGGTTGAGGTGAGTATACGGATAA,2.66,1.81,-0.0594,1.38,-0.0248,2.75,0.872,1.45,0.235,0.88
TAAACAGGGTCAAAGGCCAGAGTACGAATGTCGA,7.35,5.57,0.675,4.69,1.48,6.49,9.15,8.05,6.91,8.47

Sequence,PBM binding z-score [1],PBM binding z-score [2],PBM binding z-score [3],PBM binding z-score [4],PBM binding z-score [5],PBM binding z-score [6],PBM binding z-score [7],PBM binding z-score [8],PBM binding z-score [9],PBM binding z-score [10]
TCTACTAGGTCAACGATGGTCAGCTAATCTGCTA,3.61,3.2,0.626,2.29,0.75,4.36,6.19,6.03,4.97,5.88
ACTAGCAGGCCAATGGTCACTCAAGATTAGTCCG,-0.525,-0.42,-0.46,-0.417,-0.678,0.789,2.17,3.26,0.959,2.79
CAGCCTAAGTCAGGGCCAGTATAGGAGGAACGTT,-0.194,-0.51,-0.309,-0.69,-1.28,-0.483,0.0918,-0.709,-0.0751,-0.475
TCTCGTAGATCAATAGAGGTTAAGAAAGTGCGCT,0.399,3.34,0.504,1.71,-0.598,1.62,-0.218,1.6,2.83,2.12
ATCTCTAGGTAAAAGTCCAGTGAATCCCGAGGAT,0.192,0.0512,-0.0646,-0.297,0.61,0.598,1.24,3.02,1.28,2.94
CAAATTAGGTCAAAGGTCAAAGTCGAGCCAACCA,8.64,7.33,6.11,7.29,3.55,7.52,14,11.2,13.6,13.7
TCTAGCAGGCCAGAGCGTCACTCAAGAGGTACGG,-0.546,-0.726,-0.841,-1.08,-1.75,-0.0685,0.266,0.612,1.11,0.674
TCGAGAAGGTTACCAATGGGGCATTCAGCTTTCT,0.688,2.9,-0.534,1.76,-0.525,2.11,0.146,1.49,2,1.69
AGAATGAGGTTACCAAAGATCAGGGAAACGCTTG,1.86,6.59,-0.00475,3.1,-0.712,3.65,3,3.03,0.954,2.22
AGAATGATGTTATTAAGATCAGGGAATTGCGGTC,-0.0815,-0.447,6.67e-05,-0.339,-0.205,0.0831,0.179,-0.306,-0.179,-0.208
CCTACTTGGCCATCAGGTCATTGATATCAACGTT,2.95,1.81,2.06,2.21,0.454,2.12,0.623,1.36,0.665,1.13
ATACCAAGGTGATCGTGAGGTCGTCGATACTAAC,1.46,1.08,0.311,0.992,-0.191,1.75,0.672,0.691,0.0309,0.54
GGAACGAGGGCAAGTTGAGAGCAGAGTTTGATGG,1,0.529,-0.352,0.383,-0.627,1.72,0.945,1.34,0.0684,0.629
GATACAGGGTCAAGGCCAGAGCACGCGTATTGAT,6.68,4.17,0.0226,3.67,-0.301,5.48,5.84,5.3,2.03,4.13
GCAGACAGGTGAAAAGCAGGTAACTCAGGGTGGC,-0.224,-0.0671,-0.495,-0.319,-0.696,0.507,0.376,0.014,-0.488,-0.253
ATATGTAGGTTACATCCAGGTCATTCAGGCTATG,2.67,4.56,3.72,3.08,0.989,4.38,5.7,4.88,2.67,4.04
AGGATGAGGTTATACGTAGATCAGGGAAGAAAGT,2.42,1.94,0.445,2.03,0.715,2.62,1.16,1.11,0.501,0.724
CGTTCAAGGTCAGAGAGGTCAGTGAATGCCGAGT,6.69,5.26,3.71,4.58,0.61,5.27,4.38,4.69,1.58,3.31
CCGACTGGGGCAGAGGTTACCATACTCAGTACGA,0.287,0.761,-0.0955,1.34,-1.08,3.62,8.22,7.57,6.11,7.57
CCGACTGGGGCATAAGGTTACCCTAAGCCAGCCC,0.368,0.99,-0.135,0.439,-1.18,1.6,1.95,3.02,0.838,2.09
CTACCAAGGTAAACAAGGTCGTTGATTACTATTC,0.877,1.37,0.268,1.56,-0.376,1.57,0.314,0.42,-0.128,0.258
CGAACGAGGGCATGAGATGATAGCAAATGCCGAT,0.416,0.173,0.0308,-0.0144,-0.705,1.22,1.5,0.73,0.325,0.278
ATCTCTAGGTAACAAGTACAGTGAAAGAGAGGAC,0.404,0.297,0.245,-0.0374,0.894,0.308,1.33,1.36,0.696,1.02
CCTACTGGGCCATTCAGAGGTCATTGGTCATATG,2.52,4.22,7.04,3.5,0.551,3.65,2.66,3.38,1.1,2.4

# Source: the supplement of paper PMC6555819
